PubChem BioAssay (NCATS)
Several values for one entry are separate records, joined by “and”; a condition that tells them apart may be missing. Equal values may be shown once. Inconclusive results are not listed. Activity calls are given as the source filed them. Calls follow the shape of the dose curve; as a rule, active = well fitted curve in the direction sought with a large enough effect; inconclusive = small, poorly fitted or top-dose-only effect, or another doubt; inactive = no such curve, though single readings can be large; an effect the other way counts as inactive or inconclusive.

Columns and labels:
MKL-1 = experiment: qHTS assay to identify novel small-molecules to repurpose for Merkel cell carcinoma treatment (AID 1296009); details: MCC and control cell lines, CellTiter-Glo viability, 72 h; series mostly up to 46 µM; also: nearly all actives have a fitted effect of over 60% in size; also: potency is read from the fitted curve at half-maximal effect
Method in brief: (§1)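 Cells exposed to NPC (8-point) and MIPE (11-point) compound dilutions for 72 hr at 37 degree celsius; viability read by CellTiter-Glo luminescence, normalized to no-cell and DMSO in-plate controls.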

MKL-2 = experiment: as above; details: MCC and control cell lines, CellTiter-Glo viability, 72 h; series mostly up to 46 µM
Method in brief: as §1

UISO = experiment: as above; details: MCC and control cell lines, CellTiter-Glo viability, 72 h; series mostly up to 46 µM
Method in brief: as §1

WaGa = experiment: as above; details: MCC and control cell lines, CellTiter-Glo viability, 72 h; series mostly up to 46 µM
Method in brief: as §1

C33A = experiment: Primary qHTS to identify gynecologic anti-cancer compounds using libraries of approved drugs and bioactive compounds (AID 1345084); details: Gynecologic cancer cell panel viability, ATPlite luminescence, 48 h; series mostly up to 57.5 µM; also: nearly all actives have a fitted effect of over 55% in size
Method in brief: (§2)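 Luminescence from the ATPlite ATP-monitoring reagent indicates viable cell number; lower signal means cytotoxicity. Cells received compound 16 h after seeding and were exposed for 48 h across five concentrations.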

CAOV3 = experiment: as above; details: Gynecologic cancer cell panel viability, ATPlite luminescence, 48 h; series mostly up to 57.5 µM
Method in brief: as §2

CASKI = experiment: as above; details: Gynecologic cancer cell panel viability, ATPlite luminescence, 48 h; series mostly up to 57.5 µM
Method in brief: as §2

Es-2 = experiment: as above; details: Gynecologic cancer cell panel viability, ATPlite luminescence, 48 h; series mostly up to 57.5 µM
Method in brief: as §2

HeLa = experiment: as above; details: Gynecologic cancer cell panel viability, ATPlite luminescence, 48 h; series mostly up to 57.5 µM
Method in brief: as §2

Hek293T = experiment: as above; details: Gynecologic cancer cell panel viability, ATPlite luminescence, 48 h, control line for the selectivity index; series mostly up to 57.5 µM
Method in brief: as §2

JEG-3 = experiment: as above; details: Gynecologic cancer cell panel viability, ATPlite luminescence, 48 h; series mostly up to 57.5 µM
Method in brief: as §2

OV90 = experiment: as above; details: Gynecologic cancer cell panel viability, ATPlite luminescence, 48 h; series mostly up to 57.5 µM
Method in brief: as §2

PA-1 = experiment: as above; details: Gynecologic cancer cell panel viability, ATPlite luminescence, 48 h; series mostly up to 57.5 µM
Method in brief: as §2

SKOV3 = experiment: as above; details: Gynecologic cancer cell panel viability, ATPlite luminescence, 48 h; series mostly up to 57.5 µM
Method in brief: as §2

Tov-21-G = experiment: as above; details: Gynecologic cancer cell panel viability, ATPlite luminescence, 48 h; series mostly up to 57.5 µM
Method in brief: as §2

Tov112D = experiment: as above; details: Gynecologic cancer cell panel viability, ATPlite luminescence, 48 h; series mostly up to 57.5 µM
Method in brief: as §2

[1] = Drug repurposing screens with cells derived from glioblastoma tumor samples (AID 1345199); details: GBM patient neurospheres viability, ATP luminescence, 48 h; also: nearly all actives have a fitted effect of over 40% in size
Method in brief: (§3)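 Four patient lines of CD133+ GBM neurospheres were screened at several concentrations; hits were retested in those lines plus three slower-growing GBM lines, using 48-hour treatment and ATP-based viability.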

astro = experiment: as above; details: viability, ATP luminescence, 48 h; series mostly up to 45.9 µM
Method in brief: as §3

[2] = at 45.9 µM (top of the series), tumour line B
[3] = at 45.9 µM (top of the series), tumour line D
[4] = at 46 µM (top of the series), tumour line A
[5] = at 46.1 µM (top of the series), tumour line C
% is scaled to controls: 0 for no effect and ±100 for the full control effect.

CC(C)NCC(O)COc1cccc2[nH]ccc12 (centres undefined)
inactive: Potency (MKL-1) | Potency (MKL-2) | Potency (UISO) | Potency (WaGa) | Potency (C33A) | Potency (CAOV3) | Potency (CASKI) | Potency (Es-2) | Potency (HeLa) | Potency (Hek293T) | Potency (JEG-3) | Potency (OV90) | Potency (PA-1) | Potency (SKOV3) | Potency (Tov-21-G) | Potency (Tov112D) | activity, negative = cell killing [1, 2] -5.39% | activity, negative = cell killing [1, 3] -14.8% | activity, negative = cell killing [1, 4] -24.6% | activity, negative = cell killing [1, 5] 1.52% | Potency (astro)

C=C1C(=O)OC(CCCCCCCC)C1C(=O)O (centres undefined)
inactive: Potency (MKL-1) | Potency (MKL-2) | Potency (UISO) | Potency (WaGa)

O=C(Nc1ccccc1Br)N[C@@H]1CCN(c2ccc(C(F)(F)F)cn2)C1
inactive: Potency (MKL-1) | Potency (MKL-2) | Potency (UISO) | Potency (WaGa)

CC[C@H]1OC(=O)[C@H](C)C(=O)[C@H](C)[C@@H](O[C@H]2O[C@H](C)C[C@H](N(C)C)[C@@H]2O)[C@](C)(OC)C[C@@H](C)C(=O)[C@H](C)[C@H]2N(CCCCn3cnc(-c4cccnc4)c3)C(=O)O[C@]12C
inactive: Potency (MKL-1) | Potency (MKL-2) | Potency (UISO) | Potency (WaGa)

CCCCC1C(=O)N(c2ccccc2)N(c2ccccc2)C1=O
inactive: Potency (MKL-1) | Potency (MKL-2) | Potency (UISO) | Potency (WaGa) | Potency (C33A) | Potency (CAOV3) | Potency (CASKI) | Potency (Es-2) | Potency (HeLa) | Potency (Hek293T) | Potency (JEG-3) | Potency (OV90) | Potency (PA-1) | Potency (SKOV3) | Potency (Tov-21-G) | Potency (Tov112D) | activity, negative = cell killing [1, 2] -14.3% and -18.7% | activity, negative = cell killing [1, 3] -13.1% and -6.92% | activity, negative = cell killing [1, 5] 4.16% and -25.1% | Potency (astro)

CCN(CC)CCOc1ccc(C(=C(Cl)c2ccccc2)c2ccccc2)cc1
inactive: Potency (MKL-1) | Potency (MKL-2) | Potency (UISO) | Potency (WaGa)

CC(=NNC(=S)N1CCC1)c1ccccn1
inactive: Potency (MKL-1) | Potency (MKL-2)
active: Potency (UISO) 3.3 nM | Potency (WaGa) 0.7 nM

NC1CCC(Nc2nc(Nc3ccc(C(=O)N4CCCCC4)cc3)c3ncn(-c4cccc(F)c4)c3n2)CC1 (centres undefined)
inactive: Potency (MKL-1) | Potency (MKL-2) | Potency (UISO) | Potency (WaGa)

COc1cc(NC(=O)c2ccc(-c3ccc(Cl)cc3)o2)cc(OC)c1
inactive: Potency (MKL-1) | Potency (MKL-2) | Potency (UISO) | Potency (WaGa)

O=C(O)C(O)Cc1ccc(O)c(O)c1 (centres undefined)
inactive: Potency (MKL-1) | Potency (MKL-2) | Potency (UISO) | Potency (WaGa)

CCn1c(C(=O)N(C2CC2)C2CC2)cc2c3c(ncn3C)c(Nc3cc(C)n(C)n3)nc21
inactive: Potency (MKL-1) | Potency (MKL-2) | Potency (UISO) | Potency (WaGa) | Potency (C33A) | Potency (CAOV3) | Potency (CASKI) | Potency (Es-2) | Potency (HeLa) | Potency (Hek293T) | Potency (JEG-3) | Potency (OV90) | Potency (PA-1) | Potency (SKOV3) | Potency (Tov-21-G) | Potency (Tov112D)

O=C(N[C@@H](c1ccccc1)[C@@H]1CCCCN1)c1cccc(C(F)(F)F)c1Cl
inactive: Potency (MKL-1) | Potency (MKL-2) | Potency (UISO) | Potency (WaGa)

CC=CC[C@@H](C)C(=O)[C@H]1C(=O)N[C@@H](C(C)C)C(=O)N(C)CC(=O)N(C)[C@@H](CC(C)C)C(=O)N[C@@H](C(C)C)C(=O)N(C)[C@@H](CC(C)C)C(=O)N[C@@H](C)C(=O)N[C@H](C)C(=O)N(C)[C@@H](CC(C)C)C(=O)N(C)[C@@H](CC(C)C)C(=O)N(C)[C@@H](C(C)C)C(=O)N1C
inactive: Potency (MKL-1) | Potency (MKL-2) | Potency (UISO) | Potency (WaGa)

O=C1C[C@@H](c2ccc(O)cc2)Oc2cc(O)cc(O)c21
inactive: Potency (MKL-1) | Potency (MKL-2) | Potency (UISO) | Potency (WaGa)

O=c1c(-c2ccc(O)cc2)coc2cc(O[C@@H]3O[C@H](CO)[C@H](O)[C@H](O)[C@H]3O)ccc12
inactive: Potency (MKL-1) | Potency (MKL-2) | Potency (UISO) | Potency (WaGa)

N#Cc1ccc(NC(=O)Nc2ccccc2Br)c2n[nH]nc12
inactive: Potency (MKL-1) | Potency (MKL-2) | Potency (UISO) | Potency (WaGa)

N[C@@]1(C(=O)O)CS(=O)(=O)[C@H]2[C@H](C(=O)O)[C@H]21
inactive: Potency (MKL-1) | Potency (MKL-2) | Potency (UISO) | Potency (WaGa)

CC(C)(C)COc1ccc(-n2cc(C(=O)O)cn2)cc1C#N
inactive: Potency (MKL-1) | Potency (MKL-2) | Potency (UISO) | Potency (WaGa)

O=c1ccn([C@@H]2O[C@H](CO)[C@H](O)[C@H]2O)c(=O)[nH]1
inactive: Potency (MKL-1) | Potency (MKL-2) | Potency (UISO) | Potency (WaGa)

O=C(NOCC(O)CO)c1cc(Br)c(F)c(F)c1Nc1ccc(I)cc1F (centres undefined)
inactive: Potency (MKL-1) | Potency (MKL-2) | Potency (UISO) | Potency (WaGa)

CCN(CC)C(=O)c1ccc(O)c(OC)c1
inactive: Potency (MKL-1) | Potency (MKL-2) | Potency (UISO) | Potency (WaGa) | Potency (C33A) | Potency (CAOV3) | Potency (CASKI) | Potency (Es-2) | Potency (HeLa) | Potency (Hek293T) | Potency (JEG-3) | Potency (OV90) | Potency (PA-1) | Potency (SKOV3) | Potency (Tov-21-G) | Potency (Tov112D) | activity, negative = cell killing ([1]; at 20 µM (top of the series), tumour line C) -17.1% | activity, negative = cell killing ([1]; at 21.2 µM (top of the series), tumour line B) -3.79% | activity, negative = cell killing ([1]; at 21.2 µM (top of the series), tumour line D) 8.85% | activity, negative = cell killing ([1]; at 21.3 µM (top of the series), tumour line A) -7.96% | activity, negative = cell killing [1, 2] -9.11% | activity, negative = cell killing [1, 3] 5.23% | activity, negative = cell killing [1, 4] -18.7% | activity, negative = cell killing [1, 5] -18.9% | Potency (astro)

COc1ccc2c3c1OC1C[C@@H](O)C=C[C@@]31CCN(C)C2 (some centres undefined)
inactive: Potency (MKL-1) | Potency (MKL-2) | Potency (UISO) | Potency (WaGa)
